Compounds without any hit were thinned out: in the full panel of roughly 83,000, 20% have a hit.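 Compound tested at a single concentration for 48 hours in 96-well plates; a percent growth value below 10 was scored as active.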 A number with no mark means an inactive call. Activity calls are given as the source filed them.

This note sets out measurements from PubChem BioAssay (NCI).

This test has as its system HL-60(TB) leukemia. Kind of test: NCI-60 one-dose screen, 48 h (100 = growth as untreated, 0 = no growth, -100 = all killed). To be noted: 10 µM unless noted.
`COc1cc(/C=C2\C(=O)Nc3ccccc32)ccc1OCc1ccc(Cl)cc1`: the growth is 113%.
Turning to `CN(C)CC(=O)Nc1nc(-c2cccc(NS(=O)(=O)c3cccc4c(N(C)C)cccc34)c2)cs1`, the growth was 80.8%.
For the compound `CCNC(=O)N1CCc2cc(OC)c(OCCc3ccc(OC)nc3)cc2C1c1ccc(C)cc1C` (stereo unspecified), the growth was 8.48% (active).
Turning to `CN1CCN(c2nc(-c3cnc4ccccc4n3)cc3ccccc23)CC1`, the growth was -36.2% (active).
Next, `Cn1nc(Nc2ccccc2)c(C(=O)NN)c1N`: 105%; `C=C1C(=O)O[C@@H]2/C=C(/C)C3=CC(=O)[C@@](C)(C[C@H](OC(=O)/C(C)=C\C)[C@@H]12)O3`: -11.9% (active); `Cn1c(SCC(=O)c2ccc(F)cc2)nc2ccccc2c1=O`: 97.9%.
With `C#CCOc1ccc(/C=N\Nc2nc(-c3ccc(C)cc3)cs2)cc1OC`, the growth was 69.5%.
Next, `Cn1c(SCC(=O)c2cccs2)nc2ccccc2c1=O`: 91.8%; `O=S(=O)(NCCCNc1nccc(-n2cnc3ccccc32)n1)c1ccc(F)cc1`: 90.9%.
Next, `COc1ccc(NC2=C(Cl)C(=O)C(C)=C(C)C2=O)cc1OC`: 88.4%; `C=C1CC[C@@H]2[C@]3(C)COC(c4ccccc4)O[C@@H]3CC[C@@]2(C)[C@@H]1C/C=C1/C(=O)OC[C@H]1O` (stereo partly specified): 48.9%.
Next, `COc1ccc(COc2ccc(/C=C3/C(=O)Nc4cc(Cl)ccc43)cc2)cc1`: 119%; `Cc1cccc(NC(c2cc3cccc4ccc5cccc2c5c43)c2nnnn2C(C)(C)C)c1C` (stereo unspecified): 91.9%.
With `O=C(/C=C/c1cccc(F)c1)c1cccc(OCCCCOc2cccc(C(=O)/C=C/c3cccc(F)c3)c2)c1`, the growth is 101%.
The value for `COc1ccc(CCN2C(=O)CSC2=S)cc1` was 54.6%.
Regarding `NC(N)=Nc1ccc(Oc2cccc(NC(N)=Nc3ccc(Br)c(C(F)(F)F)c3)c2)cc1`, the growth is 17.6%.
The value for `Nc1nc(N)c2c(n1)NC(c1ccc(F)cc1)CC(c1ccc(Nc3nc(NCCO)nc(Nc4ccc(Cl)cc4)n3)cc1)=N2` (stereo unspecified) was -11.4% (active); that for `C=C(C)[C@@H]1CC[C@]2(COC)CC[C@]3(C)[C@H](CC[C@@H]4[C@@]5(C)CCCNC(C)(C)[C@@H]5CC[C@]43C)[C@@H]12` was -69.2% (active); that for `CN(C)C(=O)c1ccccc1-n1cnc2ccccc2c1=O` was 99.1%.
`COc1cc2cc(Oc3ccc(NC(=O)c4cccc(C(F)(F)F)c4)cc3)c(C)nc2cc1OCCN(C)C`: the growth is 97.2%.
Take `NS(=O)(=O)c1cccc(Nc2nc(SCC(=O)c3ccc(Cl)cc3)nc3c2CCC3)c1`: the growth is 111%.
The value for `COc1ccccc1-n1cc(C#N)c(N)c1C(=O)c1ccc(Cl)cc1` was 36.5%; that for `Cc1cccc(N2CCN(C3=C(Cl)C(=O)c4ncccc4C3=O)CC2)c1` was 7.3% (active); that for `Cc1ccc(-n2cc(/C=N/NC(=O)c3ccncc3)c(-c3ccc(S(C)(=O)=O)cc3)n2)cc1` was 76.4%.
The value for `COc1ccc(C(=O)/C=C/c2ccc(OCc3ccc(C)cc3)c(OC)c2)cc1OC` was 40.7%.
In the case of `Cc1nn(-c2ccccc2)c2nc(CCl)[nH]c(=O)c12`, the growth is 33.1%.
The value for `O=C(O)c1ccc(-n2cc(CNc3cccc(Cl)c3)c(-c3ccc(F)cc3)n2)cc1` was 105%.
Next, `Cn1cc(-c2nc(N)nnc2-c2c[nH]c3ccccc23)c2cc(Br)ccc21`: -0.377% (active); `IP(CCCCCCCCCCSc1n(Cc2ccc3ccccc3c2)c(-c2ccccc2)c(-c2ccccc2)[n+]1Cc1ccc2ccccc2c1)(c1ccccc1)(c1ccccc1)c1ccccc1`: -62.5% (active); `C=C(C)[C@@H]1CC[C@]2(C(=O)N3CCN(C)CC3)CC[C@]3(C)[C@H](CC[C@@H]4[C@@]5(C)CC[C@H](OP(=O)(OCC)OCC)C(C)(C)[C@@H]5CC[C@]43C)[C@@H]12`: 42.2%.
On to `COC(=O)/C=C/c1c(C2(C)NC(=O)c3ccccc3N2)c(=O)oc2ccc(Cl)cc12` (stereo unspecified), for which the growth is 109%.
Consider `COc1ccc(/C=N/Nc2nc(N/N=C/c3ccc(OC)cc3O)nc(N3CCOCC3)n2)c(O)c1`, for which the growth is 30.9%.
As to `ClC(Cl)c1nc(-c2cccs2)n2nc(-c3ccccc3)cc2n1`, the growth was 0.604% (active).
Next, `CCCCSc1nnc(-c2ccc(-c3ccc(Cl)cc3)nc2C)o1`: 91.9%; `Cc1cc(NS(=O)(=O)c2ccc(-c3cnc(C4CC4)o3)cc2)ccc1I`: 1.38% (active).
